Here are results for 40 molecules from PubChem BioAssay AID1347383 (Zoeller Lab, School of Medicine, Boston University, 2020).

Activity calls are given as the source filed them.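 How the source made its calls: active means cell survival after UV exposure 2 SD above solvent-only control wells at 10 µM, confirmed on one or two repeats; inactive means the rest.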

A short description of this assay: protection of CHO cells from pyrene-fatty acid UV killing, primary screen, phospholipid biosynthesis inhibitor project, ZR-82 cells, Analyticon library, screen 2 (AID 1347383).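 Further: survival reflects blocked phospholipid synthesis cutting uptake of the phototoxic fatty acid; compound and fatty acid exposure 3 h then viability read next day.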 As to conditions: ZR-82 CHO cells, CellTiter Blue, at 10 µM, peroxisome-deficient CHO-K1 variant, with DGAT-1, DGAT-2 and ACAT inhibitors.
On to `OCCc1ccc(O)cc1`, for which the molecule was called inactive.

On to `CC(=O)Oc1ccc2c(C)cc(=O)oc2c1`, for which the call was inactive.

Take `C=C[C@@]1(C)CC[C@@H]([C@H](C)C(=O)CC=C(C)C)O1`: the call was inactive.

For `C=C(CO)C1Cc2c(ccc3c(=O)c4c(oc23)COc2cc(O)c(OC)cc2-4)O1` (stereo not given), the molecule was classed as inactive.

As for `Cc1cc2c(CO)cc(O)cc2o1`, the molecule was called inactive.

Take `C=CC(C)(C)c1c(OC)oc2cccc(C)c2c1=O`: the result was inactive.

With `CC(=O)/C=C(O)/C=C/c1ccc(O)cc1`, the outcome was inactive.

Consider `C=CC#Cc1ccc(-c2cccs2)s1`, for which the molecule was called inactive.

On to `CC(C)=CCc1c(O)cc2oc3cc(C)cc(O)c3c2c1C`, for which the molecule was classed as inactive.

Take `COc1cc2ccc(=O)oc2cc1OC`: the outcome was inactive.

As to `CC1(C)CC2C3OC(O)C4(O)OC(C)(CC34)C2C1` (stereo not given), the call was inactive.

Regarding `C=C[C@@]12COC(=O)C(=C)[C@@H]1[C@@H](O)[C@H](C(=C)C(=O)OC)[C@@H](O)C2`, the call was inactive.

Turning to `CCOC(=O)C1C(=O)C(=O)Nc2ccccc21` (stereo not given), the molecule was classed as inactive.

With `CCCCCCCCC(=O)/C=C/C=C/C(=O)CCCC(=O)O`, the molecule was classed as inactive.

`OCCc1ccc(O)cc1O`: the molecule was classed as inactive.

Turning to `CCC(C)C1NC(=O)C(C)NC1=O` (stereo not given), the call was inactive.

For `O=C(O)CCC1OC(=O)C(O)=C1c1ccccc1` (stereo not given), the molecule was classed as inactive.

`C=C(C(=O)OC)[C@@H]1CC=C2C=CC(=O)[C@H](C)[C@@]2(C)C1`: the call was inactive.

As to `COc1c2cccc(C)c2c(C=O)c2c(COC(C)=O)coc12`, the outcome was inactive.

With `C=C(C)[C@@H]1CC[C@]2(C(=O)O)CC[C@]3(C(=O)O)[C@H](CCC4[C@@]5(C)CCC(=O)C(C)(C)C5CC[C@]43C)C12` (stereo not given in full), the molecule was called inactive.

Regarding `CC(C)=CCCC1=CC(=O)OC1O` (stereo not given), the outcome was inactive.

Take `C/C=C/CCc1cc(O)c2c(c1)OC(C)C2CO` (stereo not given): the molecule was called inactive.

Turning to `CC1CCCC[C@H]2C(=O)C=C[C@H](O)[C@@H]2CC(=O)O1` (stereo not given in full), the molecule was called inactive.

Turning to `CCC(C)C(=O)Oc1cc(C)ccc1C1(COC(=O)C(C)C)CO1` (stereo not given), the result was inactive.

For the molecule `COc1cc(O)cc2occ(-c3ccc(O)cc3O)c(=O)c12`, the outcome was inactive.

`COc1c(O)cc2c3c1COc1cc(O)cc(c1-3)CC2`: the result was inactive.

Consider `C=C(C=O)[C@]1(O)C[C@@]2(C)C(=CC1=O)C=C[C@H](OC(=O)/C=C/C=C/[C@H](C)CC)[C@@H]2C`, for which the molecule was classed as inactive.

In the case of `COc1c(O)ccc2c1C(=O)c1ccccc1C2=O`, the molecule was classed as inactive.

Take `COc1c(C2=Cc3ccc(O)cc3OC2)ccc(O)c1CC=C(C)C`: the molecule was called inactive.

For `CC(C)c1ccc2c(c1)CCC1C(C)(C(=O)O)CCCC21C` (stereo not given), the call was inactive.

Take `CC(C)=CCOc1ccc(/C=C/C(=O)c2ccc(O)cc2O)cc1`: the molecule was called inactive.

`Oc1ccc([C@@H]2Oc3cc(O)cc(O)c3C[C@@H]2O)cc1`: the molecule was called inactive.

With `CC/C=C/CC1=C(CCCCCCCC(=O)O)CCC1=O`, the outcome was inactive.

`CCCCCCCCCCC1CC2=C(OC(CCCCCCC)CC2=O)C(=O)O1` (stereo not given): the call was inactive.

Consider `Cc1coc2c1CC1OC1(C)CCC1OC1(C)C2` (stereo not given), for which the outcome was inactive.

Turning to `CC1C=CC2CCCCC2C1CCC1CC(O)CC(=O)O1` (stereo not given), the molecule was called inactive.

With `COc1cc(/C=C/c2ccc(O)cc2)cc(OC)c1`, the outcome was inactive.

On to `C=C(COC(=O)C(C)C)C1Oc2cc(C(C)=O)ccc2C1OC(=O)C(C)C` (stereo not given), for which the result was inactive.

With `O=C(O)C(O)Cc1c[nH]c2ccccc12` (stereo not given), the molecule was classed as inactive.

In the case of `C=CC(C)(O)CC[C@@]1(C)[C@H](C)CC[C@]2(C)[C@@H]1C[C@@H](O)[C@@H](O)[C@]2(C)O` (stereo not given in full), the result was inactive.
